# Experimental data: PubChem BioAssay (NCATS)
# Where “and” joins values, the source holds several entries; their conditions need not be identical. Equal values may be shown once. Inconclusive results are not listed. A number with no mark means an inactive call. The call rests on the fitted dose curve; in most records, active means well fitted inhibition curve with a large enough effect; inconclusive means small, poorly fitted or top-dose-only effect; inactive means flat fitted curve, though single readings scatter.
# Experiment: Drug repurposing screens with cells derived from glioblastoma tumor samples (AID 1345199); further: nearly all actives have a fitted effect of over 40% in size
# Conditions: GBM patient neurospheres viability, ATP luminescence, 48 h; at 45.9 µM (top of the series); tumour line B
# Procedure, shortened: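 Four patient lines of CD133+ GBM neurospheres were screened at several concentrations; hits were retested in those lines plus three slower-growing GBM lines, using 48-hour treatment and ATP-based viability.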
# On the % scale 0 is the no-effect control and ±100 the full control effect.
row,Compound,"activity, negative = cell killing"
1,[2H]C([2H])([2H])[C@H](N)Cc1ccccc1,-8.74%
2,Cc1ccccc1-n1c(CF)nc2ccc(N)cc2c1=O,-13.6%
3,O=C(NC(=O)c1c(F)cccc1F)Nc1ccc(Cl)c(Oc2ncc(C(F)(F)F)cc2Cl)c1,-0.522%
4,C[C@]12CC[C@H]3[C@@H](CC[C@@]45O[C@@H]4C(O)=C(C#N)C[C@]35C)[C@@H]1CC[C@@H]2O,0.146%
5,CN(C)CCCCCCN(C)C (tested in a mixture with another compound),-12.5%
6,CCC(=O)O[C@]1(c2ccccc2)CCN(C)C[C@H]1C,-13.3%
7,COc1ccc(OC)c([C@@H](O)[C@H](C)N)c1,-15.8%
8,c1csc(C2(N3CCCCC3)CCCCC2)c1,-10.4%
9,CC(=O)OC1CN2CCC1CC2 (centres undefined),-1.18%
10,Clc1ccc(C2(Cn3cncn3)OCCO2)c(Cl)c1,-15.5%
11,CC[N+](C)(CC)CCOC(=O)C(O)(c1ccccc1)c1ccccc1,-10.1%
12,O=C(CS(=O)C(c1ccccc1)c1ccccc1)NO (centres undefined),-1.04%
13,C[C@@H](Cc1ccccc1)N(C)C,-4.88%
14,OC[C@@H](O)[C@H]1O[C@@H]2O[C@H](C(Cl)(Cl)Cl)O[C@@H]2[C@H]1O,-1.98%

# Same assay, conditions: GBM patient neurospheres viability, ATP luminescence, 48 h; at 45.9 µM (top of the series); tumour line D
row,Compound,"activity, negative = cell killing"
1,CCCCNCC(O)c1ccc(O)cc1 (centres undefined),-0.799%
2,C#CC(C)(O)CC (centres undefined),-11.4%
3,O=C(CCl)c1ccc(Oc2ccc(C(=O)CCl)cc2)cc1,-6.59%
4,CCC1(CC)C(=O)NC(=O)N(C)C1=O,-23.6%
5,C=CCN1CC[C@]23c4c5ccc(O)c4O[C@H]2[C@@H](O)C=C[C@H]3[C@H]1C5,3.8%
6,C=CCC1(C(C)CCC)C(=O)N=C(S)NC1=O (centres undefined),-15.2%
7,C[C@]12CCC(=O)C[C@@H]1CC[C@@H]1[C@@H]2CC[C@]2(C)[C@@H](O)CC[C@@H]12,-25.4%
8,CCCC(C)C1(CC)C(=O)NC(=O)NC1=O (centres undefined),0.152%
9,O=C1CCCCC1CN1CCCCC1 (centres undefined),4.04%
10,C[N+]1(C)CCCCC1COC(=O)C(O)(c1ccccc1)c1ccccc1 (centres undefined),-3.36%
11,C[C@@H]1[C@@H]2Cc3ccc(O)cc3[C@@]1(C)CCN2CC1CC1,-18.9%
12,C=CCN(C1=NCCN1)c1c(Cl)cccc1Cl,-0.731%
13,O=c1[nH]cc(N(CCCl)CCCl)c(=O)[nH]1,-17.9%
14,O=P(O)(O)C(Cl)(Cl)P(=O)(O)O,-11.3%
15,CNC1(c2ccccc2Cl)CCCCC1=O (centres undefined),-13.4% and -12.7%
16,O=C1CN(O)C(c2ccccc2)=c2cc(Cl)ccc2=N1,-10.4%

row,Compound,"activity, negative = cell killing"
1,c1ccc2sc(SNC3CCCCC3)nc2c1,-11.7%
2,CN[C@H]1C[C@@H](N)[C@H](O)[C@@H](O[C@@H]2O[C@H](CO)[C@H](O)[C@@H]3OC4(O[C@H]23)O[C@H](C(N)CO)[C@H](O)[C@H](O)[C@H]4O)[C@@H]1O (some centres undefined),-24.2%
3,C[C@]12CC[C@H]3[C@@H](CCC4=C(O)C(=O)CC[C@@H]43)[C@@H]1CC[C@@H]2OC(=O)CCC1CCCC1,-14.1%
4,[2H]C([2H])([2H])[C@H](N)Cc1ccccc1,-8.54%
5,Cc1ccccc1-n1c(CF)nc2ccc(N)cc2c1=O,0.0058%
6,O=C(NC(=O)c1c(F)cccc1F)Nc1ccc(Cl)c(Oc2ncc(C(F)(F)F)cc2Cl)c1,-21.9%
7,C[C@]12CC[C@H]3[C@@H](CC[C@@]45O[C@@H]4C(O)=C(C#N)C[C@]35C)[C@@H]1CC[C@@H]2O,-21.9%
8,CN(C)CCCCCCN(C)C (tested in a mixture with another compound),-12.1%
9,CCC(=O)O[C@]1(c2ccccc2)CCN(C)C[C@H]1C,-17.1%
10,COc1ccc(OC)c([C@@H](O)[C@H](C)N)c1,-1.31%
11,c1csc(C2(N3CCCCC3)CCCCC2)c1,-7.27%
12,CC(=O)OC1CN2CCC1CC2 (centres undefined),12%
13,Clc1ccc(C2(Cn3cncn3)OCCO2)c(Cl)c1,0.916%
14,CC[N+](C)(CC)CCOC(=O)C(O)(c1ccccc1)c1ccccc1,-2.57%
15,C[C@@H](Cc1ccccc1)N(C)C,-10.7%
16,OC[C@@H](O)[C@H]1O[C@@H]2O[C@H](C(Cl)(Cl)Cl)O[C@@H]2[C@H]1O,-2.86%

# Same assay, conditions: GBM patient neurospheres viability, ATP luminescence, 48 h; at 46 µM (top of the series); tumour line A
row,Compound,"activity, negative = cell killing"
1,CN[C@H]1C[C@@H](N)[C@H](O)[C@@H](O[C@@H]2O[C@H](CO)[C@H](O)[C@@H]3OC4(O[C@H]23)O[C@H](C(N)CO)[C@H](O)[C@H](O)[C@H]4O)[C@@H]1O (some centres undefined),-23.6%
2,CC[N+](C)(CC)CCOC(=O)C(O)(c1ccccc1)c1ccccc1,-29.2%
3,O=C(CS(=O)C(c1ccccc1)c1ccccc1)NO (centres undefined),-19.6%
